PubChem BioAssay (NCATS)
Values joined by “and” are separate entries in the source; they are usually repeats but may differ in a detail not shown here. Identical values can stand only once. Records with an inconclusive call do not appear. Where a call stands in place of a potency, no number is given. A structure can be active in one record and inactive in another. Active and inactive are the calls of the source. The call rests on the fitted dose curve; in most records, active means well fitted curve in the direction sought with a large enough effect; inconclusive means small, poorly fitted or top-dose-only effect, or another doubt; inactive means no such curve, though single readings can be large; an effect the other way counts as inactive or inconclusive.

Experiment: qHTS of pediatric cancer cell lines to identify multiple opportunities for drug repurposing: Primary screen for SK-N-MC cells (AID 1347093)
Settings: SK-N-MC viability, CellTiter-Glo luminescence, 48 h; series mostly up to 46 µM
Outline: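 Metabolically active cells were quantified by ATP-dependent luminescence (CellTiter-Glo, 15 min at room temperature) following 48 h treatment. Cells had been plated at 500-1,000 per well and settled for 5 h beforehand.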
Potency means the concentration at half of the fitted maximal effect.

Question: With Nc1ncn([C@H]2C[C@H](O)[C@@H](CO)O2)c(=O)n1 as the compound, how does the Potency read?
Answer: inactive

Question: With COc1c2occc2cc2ccc(=O)oc12 as the compound, how does the Potency read?
Answer: inactive

Question: For C[Se]CCC(N)C(=O)O (configuration not stated), which Potency is on record?
Answer: 54 µM (active)

Question: With CC1(C)C(=O)N(CCN2CCC(C(=O)c3ccc(F)cc3)CC2)c2ccccc21 as the compound, how does the Potency read?
Answer: 10.5 µM (active)

Question: For CCCCCCCCCCCCCCCCCCCCCCO, which Potency is on record?
Answer: inactive

Question: With O=C(NOCC1CC1)c1ccc(F)c(F)c1Nc1ccc(I)cc1Cl as the compound, how does the Potency read?
Answer: 16.8 µM (active) and 1.87 µM (active)

Question: Which Potency does the source give for Cc1nc2n(c(=O)c1CCN1CCC(c3noc4cc(F)ccc34)CC1)CCCC2 here?
Answer: inactive

Question: With N=C(N)c1ccc2cc(OC(=O)c3ccc(N=C(N)N)cc3)ccc2c1 as the compound, how does the Potency read?
Answer: inactive

Question: For CCN(CCO)CCCC(C)Nc1ccnc2cc(Cl)ccc12 (configuration not stated), which Potency is on record?
Answer: 2.96 µM (active)

Question: What about the activity change, negative = cytotoxic of the same compound?
Answer: -1.47% [at 4.84 µM] (inactive)

Question: With CCN(CC)C(=S)SSC(=S)N(CC)CC as the compound, how does the Potency read?
Answer: 18.7 nM (active) and 49.5 nM (active) and 119 nM (active)

Question: For NC(=O)Cc1cccc(C(=O)c2ccccc2)c1N, which Potency is on record?
Answer: inactive

Question: Which Potency does the source give for Cc1ccc(NC(=O)c2ccc(CN3CCN(C)CC3)cc2)cc1Nc1nccc(-c2cccnc2)n1 here?
Answer: inactive

Question: Which Potency does the source give for O=C(O)c1cn(-c2ccc(F)cc2)c2cc(N3CCNCC3)c(F)cc2c1=O here?
Answer: inactive

Question: For CN1C(C(=O)Nc2ccccn2)=C(O)c2sccc2S1(=O)=O, which Potency is on record?
Answer: inactive

Question: For Cc1cc2c(s1)Nc1ccccc1N=C2N1CCN(C)CC1, which Potency is on record?
Answer: inactive

Question: With COc1cc(OC)c(C(=O)CCCN2CCCC2)c(OC)c1 as the compound, how does the Potency read?
Answer: inactive

Question: With CC1=C(C(=O)O)N2C(=O)[C@@H](NC(=O)[C@H](N)C3=CCC=CC3)[C@H]2SC1 as the compound, how does the Potency read?
Answer: inactive

Question: Which Potency does the source give for Nc1cc(C(Cl)=C(Cl)Cl)c(S(N)(=O)=O)cc1S(N)(=O)=O here?
Answer: inactive

Question: Which Potency does the source give for Nc1ccc(S(N)(=O)=O)cc1 here?
Answer: inactive

Question: Which Potency does the source give for Clc1ccc2c(N3CCN(CCCN4CCN(c5ccnc6cc(Cl)ccc56)CC4)CC3)ccnc2c1 here?
Answer: inactive

Experiment: qHTS of pediatric cancer cell lines to identify multiple opportunities for drug repurposing: Primary screen for BT-37 cells (AID 1347094)
Settings: BT-37 viability, CellTiter-Glo luminescence, 48 h; series mostly up to 57.3 µM
Outline: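 CRCs from 8- or 11-point titrations (lowest final 0.59 nM NPC, 0.78 nM MIPE). Cell viability: CellTiter-Glo after 48 h incubation, 15 min room-temperature development, luminescence imaging.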

Question: Which Potency does the source give for COC(=O)C1=C(C)NC(C)=C(C(=O)OC(C)C)C1c1cccc2nonc12 (configuration not stated) here?
Answer: inactive

Question: Which Potency does the source give for CC1(C)NC(=O)N(c2ccc([N+](=O)[O-])c(C(F)(F)F)c2)C1=O here?
Answer: inactive

Question: For CC(C)(S)[C@@H](N)C(=O)O, which Potency is on record?
Answer: inactive

Question: For Cc1ncc([N+](=O)[O-])n1CC(C)O (configuration not stated), which Potency is on record?
Answer: inactive

Question: For COc1cc2c(cc1OC)C1CC(=O)C(CC(C)C)CN1CC2 (configuration not stated), which Potency is on record?
Answer: inactive

Question: For NS(=O)(=O)c1cc(C(=O)O)c(NCc2ccco2)cc1Cl, which Potency is on record?
Answer: inactive

Question: For COc1ccccc1N1CCN(CCN(C(=O)C2CCCCC2)c2ccccn2)CC1, which Potency is on record?
Answer: inactive

Question: Which Potency does the source give for Cc1cc(=O)oc2cc(O)ccc12 here?
Answer: inactive

Question: With CNC[C@@H](O)[C@@H](O)[C@H](O)[C@H](O)CO as the compound, how does the Potency read?
Answer: inactive

Question: Which Potency does the source give for c1cnc2cc3c(cc2n1)C1CNCC3C1 here?
Answer: inactive

Question: Which Potency does the source give for CCOC(=O)c1c(C)n(C)c2ccc(O)cc12 here?
Answer: inactive

Question: Which Potency does the source give for CCOc1cc(CC(=O)N[C@@H](CC(C)C)c2ccccc2N2CCCCC2)ccc1C(=O)O here?
Answer: inactive

Question: Which Potency does the source give for CC1Cc2ccccc2N1NC(=O)c1ccc(Cl)c(S(N)(=O)=O)c1 (configuration not stated) here?
Answer: inactive

Question: For O=C(OC1C[C@H]2CC[C@@H](C1)[N+]21CCCC1)C(O)(c1ccccc1)c1ccccc1 (some centres not stated), which Potency is on record?
Answer: inactive

Question: With CCCCC(CC)COC(=O)C(C#N)=C(c1ccccc1)c1ccccc1 (configuration not stated) as the compound, how does the Potency read?
Answer: inactive

Question: Which Potency does the source give for NNc1nncc2ccccc12 here?
Answer: inactive

Question: Which Potency does the source give for Oc1ccc(OCc2ccccc2)cc1 here?
Answer: inactive

Question: With Cc1cc(C2CCCCC2)n(O)c(=O)c1 as the compound, how does the Potency read?
Answer: 3.09 µM (active)

Question: With COc1ccc2cc([C@H](C)C(=O)O)ccc2c1 as the compound, how does the Potency read?
Answer: inactive

Question: Which Potency does the source give for Nc1ncn([C@H]2C[C@H](O)[C@@H](CO)O2)c(=O)n1 here?
Answer: inactive

Question: With COc1c2occc2cc2ccc(=O)oc12 as the compound, how does the Potency read?
Answer: inactive

Question: For C[Se]CCC(N)C(=O)O (configuration not stated), which Potency is on record?
Answer: inactive

Question: With CC1(C)C(=O)N(CCN2CCC(C(=O)c3ccc(F)cc3)CC2)c2ccccc21 as the compound, how does the Potency read?
Answer: inactive

Question: With CCCCCCCCCCCCCCCCCCCCCCO as the compound, how does the Potency read?
Answer: inactive

Question: With O=C(NOCC1CC1)c1ccc(F)c(F)c1Nc1ccc(I)cc1Cl as the compound, how does the Potency read?
Answer: 24.6 µM (active) and 21.7 µM (active)

Question: Which Potency does the source give for Cc1nc2n(c(=O)c1CCN1CCC(c3noc4cc(F)ccc34)CC1)CCCC2 here?
Answer: inactive

Question: With N=C(N)c1ccc2cc(OC(=O)c3ccc(N=C(N)N)cc3)ccc2c1 as the compound, how does the Potency read?
Answer: inactive

Question: For CCN(CC)C(=S)SSC(=S)N(CC)CC, which Potency is on record?
Answer: 24.3 nM (active) and 815 nM (active)

Question: Which Potency does the source give for NC(=O)Cc1cccc(C(=O)c2ccccc2)c1N here?
Answer: inactive

Question: With Cc1ccc(NC(=O)c2ccc(CN3CCN(C)CC3)cc2)cc1Nc1nccc(-c2cccnc2)n1 as the compound, how does the Potency read?
Answer: inactive

Question: Which Potency does the source give for O=C(O)c1cn(-c2ccc(F)cc2)c2cc(N3CCNCC3)c(F)cc2c1=O here?
Answer: inactive
